The text below walks through data of PubChem BioAssay (EPA / NIEHS).

The source made the active and inactive calls. How the source made its calls: active means hit-call score of the fitted dose curve at least 0.9, where 1 is the maximum; inactive means score below 0.9.

For orientation: AC50 means the concentration at which the activity in the assay is half-maximal.

The nature of assay [1]: ATG_M_61_CIS: Attagene CIS-FACTORIAL HepG2 Assay for M61 Transcription Factor (Internal Marker) (AID 2282937). As to conditions: HepG2 Attagene CIS-FACTORIAL M61 internal marker reporter; actives raise or lower the signal. The gist of the method:
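Readout: fluorescent reporter mRNA fragments resolved by capillary electrophoresis after RT-PCR. Transiently transfected human HepG2 cells carried MRTU constructs reporting endogenous TF activity; 24 h chemical exposure; gain or loss of signal fitted relative to DMSO.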

A short description of assay [2]: ATG_EGR_CIS: Attagene CIS-FACTORIAL HepG2 Assay for human Early Growth Response 1 (EGR1) (AID 2282938). As to conditions: HepG2 Attagene CIS-FACTORIAL EGR reporter mRNA; actives raise or lower the signal. In outline: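 Read-out: fluorescent reporter-mRNA fragments resolved by capillary electrophoresis after RT-PCR, 24 h post-dose in transiently transfected HepG2. Endogenous transcription-factor activity reported via cis-element-regulated reporter units; gain or loss fitted relative to DMSO.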

Assay [3] can be described thus: ATG_M_19_CIS: Attagene CIS-FACTORIAL HepG2 Assay for M19 Transcription Factor (Internal Marker) (AID 2282939). As to conditions: HepG2 Attagene CIS-FACTORIAL M19 internal marker reporter; actives raise or lower the signal. In outline: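 Internal marker readout, fitted in both directions against DMSO, from HepG2 cells carrying transfected cis-element reporter constructs; RT-PCR and capillary electrophoresis of reporter mRNA after 24 h exposure.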

A short description of assay [4]: ATG_Ets_CIS: Attagene CIS-FACTORIAL HepG2 Assay for human Erythroblast Transformation Specific (ETS) (AID 2282941). As to conditions: HepG2 ETS cis-reporter transcription, actives raise or lower the signal. The gist of the method:
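After transient cis-reporter transfection, HepG2 cells receive test chemical for 24 h. Reporter mRNA levels, measured by RT-PCR and capillary electrophoresis fluorescence, are analysed bidirectionally relative to the DMSO baseline.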

In assay [5] the target is Hepatocyte nuclear factor 3-beta (Homo sapiens) (UniProt Q9Y261). The assay is described as follows: ATG_FoxA2_CIS: Attagene CIS-FACTORIAL HepG2 Assay for human Forkhead box A2 (FOXA2) (AID 2282942). As to conditions: HepG2 cis-reporter transcription factor activity, 24 h; actives raise or lower the signal. In outline:
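Readout: fluorescent reporter transcripts resolved by capillary electrophoresis after RT-PCR. Transiently transfected HepG2, 24 h compound exposure, endogenous TF activity at cis promoter elements. Gain or loss of signal fitted relative to DMSO.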

A short description of assay [6]: ATG_FoxO_CIS: Attagene CIS-FACTORIAL HepG2 Assay for human Forkhead box O (FoxO) (AID 2282943). As to conditions: HepG2 Attagene cis-reporter, FoxO element, mRNA; actives raise or lower the signal. The gist of the method:
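Read-out: fluorescence of 6-FAM-labelled reporter cDNA fragments resolved by capillary electrophoresis. Transiently transfected HepG2 cells were dosed for 24 h; activity fitted in both directions relative to DMSO controls.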

Assay [7] can be described thus: ATG_GATA_CIS: Attagene CIS-FACTORIAL HepG2 Assay for human GATA Binding Protein (AID 2282944). As to conditions: HepG2 GATA cis-element reporter, Attagene multiplex mRNA; actives raise or lower the signal. The gist of the method:
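Reporter transcripts from a GATA cis-regulated unit, among multiplexed reporters in transfected HepG2 cells, were measured by RT-PCR with capillary electrophoresis after 24 h dosing. Induction or loss scored relative to DMSO.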

Assay [8] is described as follows: ATG_GLI_CIS: Attagene CIS-FACTORIAL HepG2 Assay for human Zinc Finger Protein GLI1 (AID 2282945). As to conditions: HepG2, Attagene cis-factorial reporter mRNA, GLI element; actives raise or lower the signal. In outline:
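Transiently transfected HepG2 cells report endogenous transcription factor activity via cis-element-driven reporter units. After 24 h compound exposure, reporter mRNA was measured by RT-PCR with capillary electrophoresis; bidirectional fitting against DMSO baseline.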

Assay [9] deals with Bile acid receptor (Homo sapiens) (UniProt Q96RI1). The assay is described as follows: ATG_IR1_CIS: Attagene CIS-FACTORIAL HepG2 Assay for human Nuclear Receptor Subfamily 1 Group H Member 4 (NR1H4), IR1 submotif (AID 2282946). As to conditions: IR1 reporter transcription, actives raise or lower the signal. In outline:
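HepG2 cells transiently transfected with multiple cis-promoter-driven reporter units to measure endogenous transcription factor activity; 24 h exposure. Reporter mRNA read by RT-PCR, FAM labelling, HpaI digestion and capillary electrophoresis. Bidirectional fit versus DMSO.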

Assay [10] can be described thus: ATG_GRE_CIS: Attagene CIS-FACTORIAL HepG2 Assay for human Glucocorticoid Response Elements (GRE) (AID 2282947). As to conditions: HepG2 GRE cis-reporter, Attagene multiplex mRNA; actives raise or lower the signal. The gist of the method:
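Transiently transfected HepG2 cells carrying GRE cis-reporter units (endogenous TF activity) dosed 24 h; reporter mRNA quantified by RT-PCR, 6-FAM labelling, HpaI digestion and capillary electrophoresis. Bidirectional fit versus DMSO baseline.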

Assay [11] in a line: ATG_ISRE_CIS: Attagene CIS-FACTORIAL HepG2 Assay for human Interferon Regulatory Factor 1 (IRF1) binding to an Interferon-Stimulated Response Element (ISRE) (AID 2282948). As to conditions: HepG2 ISRE cis-reporter (Attagene), mRNA transcription readout; actives raise or lower the signal. The gist of the method: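 Quantitation relies on labelled RT-PCR fragments separated by capillary electrophoresis. Human HepG2 cells bearing cis-promoter reporter constructs were treated 24 h; DMSO served as baseline for bidirectional fitting.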

Assay [12] is described as follows: ATG_M_32_CIS: Attagene CIS-FACTORIAL HepG2 Assay for M32 Transcription Factor (Internal Marker) (AID 2282949).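 Further: background control marker of the multiplexed CIS panel rather than a real target.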 As to conditions: HepG2 Attagene cis-factorial M32 reporter, mRNA; actives raise or lower the signal. In outline: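 HepG2 cells transiently transfected with multiplexed cis-regulated reporter units, dosed 24 h. Reporter mRNA quantified by RT-PCR, 6-FAM labelling, HpaI digestion and capillary electrophoresis; bidirectional fit vs DMSO.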

Assay [13] in a line: ATG_M_06_CIS: Attagene CIS-FACTORIAL HepG2 Assay for M06 Transcription Factor (Internal Marker) (AID 2282950). As to conditions: HepG2 Attagene CIS-FACTORIAL M06 internal marker reporter; actives raise or lower the signal. The gist of the method:
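Serves as a background control readout. Transfected HepG2 exposed to compounds for 24 h, then reporter transcripts quantified by fluorescent RT-PCR and capillary electrophoresis. Both directions fitted against DMSO baseline.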

Assay [14] addresses Hypoxia-inducible factor 1-alpha (Homo sapiens) (UniProt Q16665). The assay is described as follows: ATG_HIF1a_CIS: Attagene CIS-FACTORIAL HepG2 Assay for human Hypoxia Inducible Factor 1 (HIF1A) (AID 2282951). As to conditions: HepG2 Attagene cis-factorial HIF1a reporter transcription; actives raise or lower the signal. In outline:
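RT-PCR/capillary electrophoresis fluorescence readout of reporter transcripts from endogenous-TF-driven cis elements in transfected HepG2 cells, 24 h exposure; activity fitted in both directions against DMSO controls.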

Assay [15] deals with Hepatocyte nuclear factor 6 (Homo sapiens) (UniProt Q9UBC0). The assay is described as follows: ATG_HNF6_CIS: Attagene CIS-FACTORIAL HepG2 Assay for human Hepatocyte Nuclear Factor 6 (HNF6) (AID 2282952). As to conditions: HepG2 Attagene cis-factorial HNF6 reporter transcription; actives raise or lower the signal. In outline:
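Multiplexed mRNA reporter assay in transfected HepG2; 24 h dosing; RT-PCR plus capillary electrophoresis fluorescence; DMSO-referenced bidirectional curve fitting.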

The target in assay [16] is Heat shock factor protein 1 (Homo sapiens) (UniProt Q00613). The assay is described as follows: ATG_HSE_CIS: Attagene CIS-FACTORIAL HepG2 Assay for human Heat Shock Transcription Factor 1 (HSE) (AID 2282953). As to conditions: HepG2 HSE cis-reporter, Attagene RNA transcription; actives raise or lower the signal. The gist of the method:
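Endogenous transcription factor activity in transiently transfected HepG2, read as reporter mRNA by RT-PCR with fluorescent capillary electrophoresis after 24 h. Gain or loss of signal fitted versus DMSO baseline.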

Assay [17] can be described thus: ATG_MRE_CIS: Attagene CIS-FACTORIAL HepG2 Assay for human Metal Responsive Element (MRE) (AID 2282954). As to conditions: HepG2 MRE cis-reporter transcription, Attagene multiplex; actives raise or lower the signal. In outline: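 HepG2 cells transiently transfected with cis-element-driven reporter units; mRNA measured 24 h after dosing. Reporter transcripts quantified by RT-PCR, FAM labelling, HpaI digestion and capillary electrophoresis; bidirectional fit versus DMSO.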

The nature of assay [18]: ATG_PBREM_CIS: Attagene CIS-FACTORIAL HepG2 Assay for human Phenobarbital-responsive Enhancer Module (PBREM) (AID 2282955). As to conditions: HepG2 PBREM cis-reporter, Attagene multiplexed transcription; actives raise or lower the signal. The gist of the method: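 Reporter mRNA read by RT-PCR, 6-FAM primer extension, HpaI digestion and capillary electrophoresis. Transfected HepG2 cells, 24 h compound exposure. Gain or loss of signal fitted bidirectionally relative to DMSO baseline.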

The nature of assay [19]: ATG_ERE_CIS: Attagene CIS-FACTORIAL HepG2 Assay for Estrogen Response Element (ERE) (AID 2282940). As to conditions: HepG2 ERE cis-reporter, Attagene RNA transcript; actives raise or lower the signal. The gist of the method: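 After 24 h compound treatment, RNA from transfected HepG2 cells was reverse-transcribed, reporter cDNA PCR-amplified, FAM-labelled, HpaI-cut and resolved by capillary electrophoresis. ERE-driven cis reporter transcripts reflect endogenous factors; gain or loss scored against DMSO.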

Chain of Hypoxia-inducible factor 1-alpha (Homo sapiens) (Q16665 whole entry, looked up): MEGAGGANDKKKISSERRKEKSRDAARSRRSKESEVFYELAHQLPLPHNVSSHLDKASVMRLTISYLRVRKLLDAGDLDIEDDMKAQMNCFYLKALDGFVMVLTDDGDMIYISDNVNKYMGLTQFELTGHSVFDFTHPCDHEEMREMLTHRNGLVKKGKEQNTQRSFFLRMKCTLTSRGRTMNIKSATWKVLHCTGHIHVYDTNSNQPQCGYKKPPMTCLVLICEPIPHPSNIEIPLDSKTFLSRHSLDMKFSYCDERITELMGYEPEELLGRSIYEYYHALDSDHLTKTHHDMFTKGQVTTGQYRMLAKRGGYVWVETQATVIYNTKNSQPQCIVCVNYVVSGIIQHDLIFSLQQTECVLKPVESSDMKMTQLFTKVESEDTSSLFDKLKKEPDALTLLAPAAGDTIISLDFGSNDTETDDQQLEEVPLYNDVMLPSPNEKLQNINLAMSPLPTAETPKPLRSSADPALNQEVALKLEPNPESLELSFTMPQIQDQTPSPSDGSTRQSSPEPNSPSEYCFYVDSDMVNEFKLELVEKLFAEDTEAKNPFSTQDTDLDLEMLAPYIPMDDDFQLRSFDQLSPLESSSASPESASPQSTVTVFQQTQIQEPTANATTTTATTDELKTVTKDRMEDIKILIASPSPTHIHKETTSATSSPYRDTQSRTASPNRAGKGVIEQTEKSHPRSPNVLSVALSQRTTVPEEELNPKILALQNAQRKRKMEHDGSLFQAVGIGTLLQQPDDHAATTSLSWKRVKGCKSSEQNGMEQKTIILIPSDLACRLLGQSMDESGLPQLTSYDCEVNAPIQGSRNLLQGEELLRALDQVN
Chain of Bile acid receptor (Homo sapiens) (Q96RI1 whole entry, looked up): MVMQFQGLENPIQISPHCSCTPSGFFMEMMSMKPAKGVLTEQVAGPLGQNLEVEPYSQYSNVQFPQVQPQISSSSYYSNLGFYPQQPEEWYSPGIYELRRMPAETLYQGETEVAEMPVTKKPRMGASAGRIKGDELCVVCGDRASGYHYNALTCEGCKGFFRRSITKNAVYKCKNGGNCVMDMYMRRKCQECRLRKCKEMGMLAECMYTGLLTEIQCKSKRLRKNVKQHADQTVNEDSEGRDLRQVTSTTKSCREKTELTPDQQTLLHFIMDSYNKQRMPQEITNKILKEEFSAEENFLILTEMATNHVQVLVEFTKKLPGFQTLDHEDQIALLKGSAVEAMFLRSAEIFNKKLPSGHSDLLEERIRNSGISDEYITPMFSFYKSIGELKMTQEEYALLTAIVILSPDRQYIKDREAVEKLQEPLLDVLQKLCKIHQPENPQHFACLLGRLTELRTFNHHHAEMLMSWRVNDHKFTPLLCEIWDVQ
Chain of Hepatocyte nuclear factor 6 (Homo sapiens) (Q9UBC0 whole entry, looked up): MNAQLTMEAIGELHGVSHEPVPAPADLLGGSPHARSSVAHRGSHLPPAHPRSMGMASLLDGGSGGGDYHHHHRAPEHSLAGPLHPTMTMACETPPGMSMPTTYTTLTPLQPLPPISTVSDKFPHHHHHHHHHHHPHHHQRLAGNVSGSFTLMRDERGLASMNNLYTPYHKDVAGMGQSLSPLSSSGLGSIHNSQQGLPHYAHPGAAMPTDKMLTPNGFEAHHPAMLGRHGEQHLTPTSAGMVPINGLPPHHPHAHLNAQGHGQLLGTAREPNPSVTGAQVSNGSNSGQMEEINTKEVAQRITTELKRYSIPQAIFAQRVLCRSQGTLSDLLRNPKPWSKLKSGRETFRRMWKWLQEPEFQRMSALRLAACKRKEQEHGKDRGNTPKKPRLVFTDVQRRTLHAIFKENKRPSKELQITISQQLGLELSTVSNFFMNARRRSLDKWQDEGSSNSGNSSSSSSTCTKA
Chain of Heat shock factor protein 1 (Homo sapiens) (Q00613 whole entry, looked up): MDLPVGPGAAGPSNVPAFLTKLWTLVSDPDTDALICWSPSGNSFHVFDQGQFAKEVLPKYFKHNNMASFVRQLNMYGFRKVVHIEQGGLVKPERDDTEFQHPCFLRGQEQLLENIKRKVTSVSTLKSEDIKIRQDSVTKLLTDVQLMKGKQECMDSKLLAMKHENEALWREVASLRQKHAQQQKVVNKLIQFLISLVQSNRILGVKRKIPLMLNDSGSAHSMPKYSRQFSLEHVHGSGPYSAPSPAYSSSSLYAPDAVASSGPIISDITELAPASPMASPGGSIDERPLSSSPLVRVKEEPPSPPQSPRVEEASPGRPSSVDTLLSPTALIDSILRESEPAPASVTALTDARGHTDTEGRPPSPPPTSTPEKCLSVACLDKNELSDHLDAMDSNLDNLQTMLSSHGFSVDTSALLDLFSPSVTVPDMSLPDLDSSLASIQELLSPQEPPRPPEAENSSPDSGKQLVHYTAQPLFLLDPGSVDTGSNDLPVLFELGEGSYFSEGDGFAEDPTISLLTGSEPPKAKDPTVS
Chain of Hepatocyte nuclear factor 3-beta (Homo sapiens) (Q9Y261 whole entry, looked up): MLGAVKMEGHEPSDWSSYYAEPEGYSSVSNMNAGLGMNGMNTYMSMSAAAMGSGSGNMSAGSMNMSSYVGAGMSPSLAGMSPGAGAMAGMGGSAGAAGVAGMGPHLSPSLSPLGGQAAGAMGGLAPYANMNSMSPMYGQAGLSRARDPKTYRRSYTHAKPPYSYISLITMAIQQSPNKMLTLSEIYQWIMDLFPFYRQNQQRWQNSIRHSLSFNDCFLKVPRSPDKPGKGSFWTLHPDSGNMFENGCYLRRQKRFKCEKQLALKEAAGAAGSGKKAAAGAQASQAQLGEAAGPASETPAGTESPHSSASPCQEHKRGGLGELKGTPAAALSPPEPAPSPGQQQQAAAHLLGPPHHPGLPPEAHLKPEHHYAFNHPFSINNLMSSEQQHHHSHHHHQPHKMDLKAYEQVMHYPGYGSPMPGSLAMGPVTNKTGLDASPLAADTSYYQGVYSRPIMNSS

Regarding `Cc1[nH]cnc1C[C@H]1CCc2c(C)c3ccccc3n2C1=O`, the compound was classed as inactive in assay [1], in assay [3], in assay [4], in assay [5], in [6] and in assay [7]. The call in assay [8], in assay [9], in assay [10], in assay [12], in assay [13] and in assay [15] was inactive. Moreover, the AC50 in assay [2] was 29.7 µM (active); in assay [11], 21.9 µM (active); in [14] it was 20.7 µM (active); in assay [16], 46.5 µM (active); in [17] it was 33.9 µM (active); in assay [18], 15.8 µM (active).
On to `C1=CCCC=CCCC=CCC1`, for which the result in assay [1], in assay [2], in [3], in assay [4], in assay [5] and in assay [6] was inactive. For the same compound, the result in assay [7], in assay [8], in assay [9], in assay [10], in assay [11] and in assay [13] was inactive. Moreover, the compound was called inactive in assay [14], in assay [15], in assay [16], in assay [17] and in assay [18].
Take `CC1(C)C(=O)N(Br)C(=O)N1Br`: the call in assay [1], in assay [2], in assay [3], in assay [4], in assay [5] and in [6] was inactive. Further, the result in [7], in assay [8], in assay [9], in assay [10], in assay [11] and in assay [12] was inactive. Further, the outcome in assay [13], in assay [14], in assay [15], in [16], in assay [17] and in [18] was inactive.
Turning to `CCN(C(=O)c1cc(C)cc(OC[C@H](C)Nc2ccncc2)c1)C(C)C`, the compound was called inactive in [1], in assay [2], in assay [3], in assay [4], in [5] and in assay [6]. The call in assay [7], in assay [8], in assay [10], in [11], in [12] and in [13] was inactive. For the same compound, the outcome in assay [14], in [15], in assay [16], in assay [17] and in [18] was inactive. In assay [9], the AC50 is 42 µM (active).
Turning to `O=c1n(CC2CO2)c(=O)n(CC2CO2)c(=O)n1CC1CO1` (configuration not stated), the compound was called inactive in [1], in [3], in assay [19], in assay [5], in assay [7] and in assay [8]. The compound was called inactive in assay [11], in assay [13], in [14], in assay [15], in [16] and in [18]. The AC50 was 100 µM (active) in assay [2]; 100 µM (active) in assay [4]; 31.7 µM (active) in [6]; 32.7 µM (active) in [10]; 59 µM (active) in assay [17].
`O=C(OC[C@H]1O[C@@H](OC(=O)c2cc(O)c(O)c(OC(=O)c3cc(O)c(O)c(O)c3)c2)[C@H](OC(=O)c2cc(O)c(O)c(OC(=O)c3cc(O)c(O)c(O)c3)c2)[C@@H](OC(=O)c2cc(O)c(O)c(OC(=O)c3cc(O)c(O)c(O)c3)c2)[C@@H]1OC(=O)c1cc(O)c(O)c(OC(=O)c2cc(O)c(O)c(O)c2)c1)c1cc(O)c(O)c(OC(=O)c2cc(O)c(O)c(O)c2)c1`: the outcome in [1], in assay [2], in [3], in [4], in assay [5] and in assay [6] was inactive. For the same compound, the compound was called inactive in [7], in [8], in [10], in assay [11], in assay [12] and in assay [13]. Moreover, the compound was called inactive in [15], in assay [16], in assay [17] and in assay [18]. The AC50 in assay [14] is 6.05 µM (active).
Regarding `COc1ccc(/C=C/S(=O)(=O)NC(=O)c2ccc(C)cc2Cl)cc1`, the outcome in assay [1], in [2], in assay [3], in assay [4], in assay [5] and in [6] was inactive. Moreover, the compound was classed as inactive in assay [7], in [8], in assay [9], in [10], in assay [11] and in assay [12]. Further, the call in assay [13], in assay [14], in assay [15], in assay [16] and in assay [17] was inactive.
